The assay is described as follows: growth inhibition of WT strain, primary screen, mitochondrial fusion inhibitor project, WT and mutant strains, chemical genetic (AID 1362). To be noted: mitochondrial fusion phenotypic screen, at 10 µM.
The mark [1] stands for this setting: WT strain, growth inhibition, stronger effect = higher value.

Screen size: about 190,000 compounds; about 4,000 (2.1%) were called active. Cut-off read from the data, not from the text of the source: active = inhibition above about 58%; inactive = the rest, inconclusive results apart; tested in S. cerevisiae. The sample as a whole holds a higher share of actives than the screen did.

A word on the inhibition: it is the change of the read-out against control, counted positive when it falls. For `Cc1cc(C)cc(NC(=O)CSc2ccccc2)c1`, the inhibition by setting is: under setting [1], -4.46% (inactive); (mutant strain inhibition) -13.2%.

Turning to `COc1ccccc1CSc1ncc(-c2ccc([N+](=O)[O-])cc2)[nH]1`, the inhibition is 63.4% (active) under setting [1] and 30.7% (mutant strain inhibition).

Regarding `CCCNC(=O)c1ccccc1NC(=O)CSCc1ccc(OC)cc1`, the inhibition was 72.9% (active) under setting [1] and 19.6% (mutant strain inhibition).

On to `Cc1cc2ncn(CCCCOc3ccccc3)c2cc1C`, for which the inhibition reads like this: under setting [1], 62.5% (active); (mutant strain inhibition) 44.6%.

With `CCOC(=O)C1CCc2nc3ccccc3c(=O)n21` (centres undefined), the inhibition was 96.7% (active) under setting [1] and 18.1% (mutant strain inhibition).

For `Cc1ccc2[nH]c(=O)c(CN(CC3COCCO3)C(=O)Nc3ccccc3C)cc2c1` (centres undefined), the inhibition is -8.31% (inactive) under setting [1] and 8.92% (mutant strain inhibition).

`Cc1cccc(C)c1NC(=S)N(Cc1cccnc1)Cc1ccccc1Cl`: the inhibition is -4.3% (inactive) under setting [1] and -19.8% (mutant strain inhibition).

For `COC(=O)NC1(C(F)(F)F)NC(=O)N(C2CCCCC2)C1=O` (centres undefined), the inhibition was 6.22% (inactive) under setting [1] and -5.73% (mutant strain inhibition).

With `Cc1cccc(-n2nc3c(c2NC(=O)c2ccc(Br)o2)CSC3)c1C`, the inhibition reads like this: under setting [1], 8.72% (inactive); (mutant strain inhibition) 6.28%.

For `CC(C)NC(=S)N1CCN(C(c2ccccc2)c2ccccc2)CC1`, the inhibition is, setting by setting: under setting [1], 64.7% (active); (mutant strain inhibition) 29.4%.

Take `O=C(COC(=O)c1c2c(nc3ccccc13)/C(=C\c1cccs1)CCC2)Nc1ccccc1Cl`: the inhibition runs as follows: under setting [1], 15.8% (inactive); (mutant strain inhibition) 3.86%.

Regarding `CN1CCNC(=O)C1CC(=O)NCCC1=CCCCC1` (centres undefined), the inhibition reads like this: under setting [1], 13.1% (inactive); (mutant strain inhibition) 9.2%.

On to `Cc1csc(Nc2ccc(Cl)cc2)[n+]1-c1ccc(Cl)cc1`, for which the inhibition was 78.4% (active) under setting [1] and 70% (mutant strain inhibition).

`COC(=O)C1=C(N)Oc2c(oc(CO)cc2=O)C1c1c(F)cccc1Cl` (centres undefined): the inhibition is, setting by setting: under setting [1], -8.54% (inactive); (mutant strain inhibition) -4.27%.

Regarding `COc1ccc(F)cc1C(=O)C1CCCN(C(=O)CCc2ccccn2)C1` (centres undefined), the inhibition reads like this: under setting [1], 15.2% (inactive); (mutant strain inhibition) -2.96%.

Regarding `c1ccc(C2c3[nH]c4ccccc4c3CCN2Cc2cccn2-c2cccnc2)nc1` (centres undefined), the inhibition is -2.92% (inactive) under setting [1] and -2.59% (mutant strain inhibition).

For `COc1ccc(CNc2c(CO)cnc3c2cnn3C)cc1`, the inhibition was 4.76% (inactive) under setting [1] and 3.68% (mutant strain inhibition).

For `Cc1cc([N+](=O)[O-])nn1CCCC(=O)Nc1cccnc1Cl`, the inhibition is -5.91% (inactive) under setting [1] and -23.5% (mutant strain inhibition).

Take `COc1ccccc1-n1c(=S)[nH]c2c(sc(=S)n2-c2ccc(C)cc2C)c1=O`: the inhibition was -7.13% (inactive) under setting [1] and -4.6% (mutant strain inhibition).

As to `CC1CN(/C=C/C(=O)C(F)(F)F)CC(C)O1` (centres undefined), the inhibition was -25.3% (inactive) under setting [1] and 4.39% (mutant strain inhibition).

Regarding `Cc1c(C(=O)N2CCOCC2)[nH]c2ccc(OCc3ccccc3)cc12`, the inhibition runs as follows: under setting [1], 14.8% (inactive); (mutant strain inhibition) 11.7%.

Turning to `NS(=O)(=O)c1ccc(CCNC(=S)Nc2ccc(S(N)(=O)=O)cc2)cc1`, the inhibition was -5.98% (inactive) under setting [1] and -14.5% (mutant strain inhibition).

As to `CN(C)C(=O)c1nc2ccc(Cl)cn2c1CN1CCN(c2ncccn2)CC1`, the inhibition is, setting by setting: under setting [1], -14.1% (inactive); (mutant strain inhibition) -9.73%.

On to `CCOc1ccc(-c2n[nH]c(C)c2-c2ccccn2)c(O)c1`, for which the inhibition was -20.5% (inactive) under setting [1] and 3.26% (mutant strain inhibition).

`O=C(O)Cc1ccc(NCc2ccccc2Cl)cc1`: the inhibition is 2.97% (inactive) under setting [1] and -2.38% (mutant strain inhibition).

With `CCCCN(CC)CCCNC(=O)c1ccc(CSc2nc3ccncc3[nH]2)cc1`, the inhibition is, setting by setting: under setting [1], 7.78% (inactive); (mutant strain inhibition) 7.15%.

Turning to `O=C(CCn1ccc([N+](=O)[O-])n1)Nc1nccs1`, the inhibition is -14.4% (inactive) under setting [1] and 2.54% (mutant strain inhibition).

For the compound `CCOC(=O)/C(=C\c1ccc([N+](=O)[O-])cc1)C(=O)c1cc(C(C)=O)c(Nc2ccccc2)s1`, the inhibition by setting is: under setting [1], 84.2% (active); (mutant strain inhibition) 50.2%.

As for `COc1cc(CNCCN(C)C)ccc1OCc1c(F)cccc1Cl`, the inhibition reads like this: under setting [1], -7.23% (inactive); (mutant strain inhibition) 10.9%.

With `COc1ccc(C(=O)Nc2ccc(N3CCC(C)CC3)cc2)cc1Br`, the inhibition runs as follows: under setting [1], -5.4% (inactive); (mutant strain inhibition) 7.51%.

On to `Cc1ccc(C(=O)OC2CCCN(C)C2)cc1` (centres undefined), for which the inhibition was -13.6% (inactive) under setting [1] and -3.26% (mutant strain inhibition).

In the case of `CN(C(=O)COc1ccccc1)c1nnc(-c2ccncc2)s1`, the inhibition under setting [1] was 22.6% (inactive) and the inhibition (mutant strain inhibition) was found to be 9.04%.

With `CC(=O)C1=C(O)C(=O)N(c2cccnc2)C1c1ccc([N+](=O)[O-])cc1` (centres undefined), the inhibition under setting [1] is 2.65% (inactive) and the inhibition (mutant strain inhibition) turned out to be -8.89%.

In the case of `c1ccc(-c2cc(N3CCCCC3)c3ccccc3n2)cc1`, the inhibition is 36.4% (inactive) under setting [1] and 49.1% (mutant strain inhibition).

As to `N#CC1(C#N)C(C(=O)C23CC4CC(CC(C4)C2)C3)C12CCOCC2` (centres undefined), the inhibition by setting is: under setting [1], 21.5% (inactive); (mutant strain inhibition) 11.6%.

As to `COc1ccc2occ(C(=O)c3ccc(N=C(C)N(C)C)cc3)c2c1`, the inhibition is, setting by setting: under setting [1], 6.86% (inactive); (mutant strain inhibition) 8.79%.

As to `COCc1nnc(NC(=O)CS(=O)(=O)Cc2ccccc2)s1`, the inhibition reads like this: under setting [1], -3.35% (inactive); (mutant strain inhibition) -9.06%.

On to `NC(=O)C[n+]1cccc(C(N)=O)c1`, for which the inhibition under setting [1] is -12.7% (inactive) and the inhibition (mutant strain inhibition) turned out to be -23.1%.

Turning to `O=C(Nc1ccc(Cl)cc1)c1ccsn1`, the inhibition runs as follows: under setting [1], 12.9% (inactive); (mutant strain inhibition) 28%.

For `O=C(CSc1ccc(-c2ccccc2)nn1)NCC1CCCO1` (centres undefined), the inhibition reads like this: under setting [1], -2.54% (inactive); (mutant strain inhibition) 0.5%.

With `CCOC(=O)c1cc2cc(-c3c(C(=O)OCC)oc4cc(O)cc(O)c4c3=O)ccc2o1`, the inhibition by setting is: under setting [1], -4.08% (inactive); (mutant strain inhibition) -39.7%.

Turning to `CCCc1cc(-c2n[nH]c(=S)n2CC)c2ccccc2n1`, the inhibition is -17.6% (inactive) under setting [1] and -14.6% (mutant strain inhibition).

The values above are taken from PubChem BioAssay AID1362 (SRMLSC, 2008).
